Results from the supplement of paper PMC7858590.
Where “and” joins values, the source holds several entries; their conditions need not be identical. Identical values can stand only once. ± gives the standard deviation of the averaged measurements. Over roughly 3,800 compounds, “cell shape (eccentricity) Z-score vs DMSO control” has its median near 1.1; the lowest 2% begin near -4.7. For the sample, the lowest values were picked, then their nearest neighbours and some compounds at random.

system: human monocyte-derived macrophages (M0); experiment: cell shape (eccentricity) Z-score vs DMSO control; higher = more elongated, M2-like morphology; conditions: 20 µM; 24 h; macrophage state: M0 (M-CSF)
Procedure: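 Primary human monocyte-derived macrophages (M-CSF differentiated, pooled from 4 donors, 5000 cells/well in 384-well plates) were treated with each compound at 20 uM for 24 h, then fixed and stained with phalloidin/DAPI and imaged on an Opera Phenix (6 fields, about 1000 cells/well). Cell eccentricity was measured with CellProfiler, and a Z-score (t-test) was computed against 4 DMSO control wells in the same row. Negative values mean round (M1-like) cells and positive values mean elongated (M2-like) cells; the paper's hit cutoffs are Z <= -4 (M1) and Z >= 6 (M2). Scale: negative = round, M1-like.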

Point of comparison: CCOC(=O)N[C@@H]1CC[C@@H]2[C@@H](C1)C[C@H]1C(=O)O[C@H](C)[C@H]1[C@H]2/C=C/c1ccc(-c2cccc(F)c2)cn1, “cell shape (Z-score)” value 5.12. Against it:
- O=C(O)Cn1c(C(=O)Nc2nc(-c3ccccc3Cl)cs2)cc2ccccc21 — lower, 2.41
- O=C(O)CN1C(=O)c2cccc3cccc(c23)C1=O — lower, -6.86
- O=C(O)CCCN1C(=O)c2cccc3cccc(c23)C1=O — lower, 1.83
- O=c1[nH]c2cc(Cl)ccc2c(O)c1-c1cccc(Oc2ccccc2)c1 — lower, -0.358
- CN1C(C(=O)Nc2ccccn2)C(=O)c2ccccc2S1(=O)=O (stereo not drawn) — lower, 1.33
- CC(=O)C(C#N)C(=O)Nc1cc(Br)ccc1Br (stereo not drawn) — lower, -5.16
- C[C@H]1CN([C@@H](C)CO)S(=O)(=O)c2ccc(C#Cc3ccncc3)cc2O[C@@H]1CN(C)C(=O)Nc1ccc2c(c1)OCO2 — lower, -10.9
- C[C@@H]1CN([C@H](C)CO)S(=O)(=O)c2ccc(C#Cc3ccncc3)cc2O[C@H]1CN(C)C(=O)Nc1ccc2c(c1)OCO2 — lower, 3.81
- C[C@H]1CN([C@@H](C)CO)S(=O)(=O)c2ccc(C#Cc3ccccc3F)cc2O[C@H]1CN(C)C(=O)Cc1ccncc1 — lower, 2.68
- COc1cc2oc(-c3ccccc3)cc(=O)c2c(O)c1OC — lower, 3.73
- C=C1C(=O)O[C@@H]2C[C@H](C)C3C[C@H](O)[C@H](O)[C@@]3(C)C[C@H]12 (stereo partly drawn) — lower, -2.78 ± 0.67
- CN[C@H]1CC[C@@H](c2ccc(Cl)c(Cl)c2)c2ccccc21 — lower, -5.32
- C=C1CC(O)C2C(=C)C(=O)OC2C2C(=C)C(OC3OC(CO)C(O)C(OC(=O)/C=C/c4ccc(O)c(O)c4)C3O)CC12 (stereo not drawn) — lower, -1.95
- CC(C)CC1NC(=O)C2CCCN2C1=O (stereo not drawn) — lower, 2.84
- CC(C)CC1NC(=O)C(C)NC1=O (stereo not drawn) — lower, -5.83
- CC(C)=CCc1c(O)cc(O)c2c1OC(c1ccc(O)c(O)c1)CC2=O (stereo not drawn) — lower, 1.24
- O=C1c2cccc(O)c2C(=O)c2c(O)cccc21 — lower, 3.05
- c1ccc2nc(C3=NCCN3)cnc2c1 — lower, 1.3
- c1ccc2nc(C3=NCCN3)ccc2c1 — lower, 0.187
- c1ccc2cc(C3=NCCN3)ncc2c1 — lower, -4.69
- CCOc1ccc(Cc2cc([C@@H]3O[C@H](CO)[C@@H](O)[C@H](O)[C@H]3O)ccc2Cl)cc1 — lower, -0.0179
- CC1(C)C(=O)C=C[C@@]2(C)C1C=C[C@]1(C)C2CC[C@@]2(C)[C@H](c3ccoc3)OC(=O)[C@H]3O[C@]321 (stereo partly drawn) — higher, 7.92
- CCc1cc(C(C)=O)c(O)cc1OCCCCCC(C)(C)c1nnn[nH]1 — lower, 1.49
- CC(C)NC(=N)NC(=N)Nc1ccc(Cl)cc1 — lower, 0.874
- N=C(N)Nc1ccc(Cl)cc1 — lower, 0.554
- N=C(NCCCCCCNC(=N)NC(=N)Nc1ccc(Cl)cc1)NC(=N)Nc1ccc(Cl)cc1 — lower, -6.88
- CC(=O)N[C@H]1[C@H](O[C@H]2CC[C@@]3(C)C(CC[C@]4(C)C3CC=C3[C@@H]5CC(C)(C)CC[C@]5(C(=O)OC5OCC(O)C(O)C5O)C(O)C[C@]34C)C2(C)C)O[C@H](COC2OCC(O)C(OC3OCC(O)C(O)C3O)C2O)[C@@H](O[C@@H]2O[C@@H](C)[C@H](O)[C@@H](O)[C@H]2O[C@@H]2O[C@@H](C)[C@H](O)[C@@H](O)[C@H]2O)[C@@H]1O (stereo partly drawn) — lower, -2.27 ± 4.4
- O=C1NN(C(=O)Nc2ccc(Br)cc2)[C@@H](c2ccccc2)[C@@H]1c1ccccc1 — lower, 1.43
- COC(=O)[C@@H]1[C@H]2C[C@H]3c4[nH]c5ccccc5c4CCN3C[C@@H]2CC[C@@H]1O — lower, -0.402
- O=C(/C=C/c1ccc(O)cc1)CC(=O)/C=C/c1ccc(O)cc1 — lower, -1.34
- O=C(/C=C/c1ccccc1)CC(O)CCc1ccccc1 (stereo not drawn) — lower, -0.2
- O=C(/C=C/c1ccccc1)CC(=O)/C=C/c1ccccc1 — lower, -8.63
- c1ccc(-c2n[nH]c3c2oc2ccccc23)cc1 — lower, 0.646
- CCN1C(=CC=Cc2ccc3ccccc3[n+]2CC)C=Cc2ccccc21 — lower, -7.46
- CC1(C)CCC(C)(C)c2cc([C@@H](O)C(=O)Nc3ccc(C(=O)O)cc3F)ccc21 — higher, 5.37
- C=C(NC(=O)C(=C)NC(=O)c1csc(C2=N[C@H]3c4csc(n4)[C@H]4NC(=O)c5csc(n5)[C@H]([C@@](C)(O)[C@@H](C)O)NC(=O)[C@H]5CSC(=N5)C(=CC)NC(=O)[C@H]([C@@H](C)O)NC(=O)c5csc(n5)[C@]3(CC2)NC(=O)[C@H](C)NC(=O)C(=C)NC(=O)[C@H](C)NC(=O)[C@H](C(C)CC)N[C@@H]2C=Cc3c([C@H](C)O)cc(nc3[C@H]2O)C(=O)O[C@@H]4C)n1)C(N)=O (stereo partly drawn) — lower, -6.13
- COc1cc(C)c(C(=O)O[C@H]2[C@@H](OC(C)=O)[C@H](n3ccc(=O)[nH]c3=O)O[C@@H]2CO)c(OC)c1 — lower, 1.91 ± 0.92
- Cc1ccc(/C(=C\CN2CCCC2)c2ccccn2)cc1 — lower, 1.6
- CC(=O)O[C@H]1C(=O)[C@@]2(C)[C@H]([C@H](OC(=O)c3ccccc3)[C@]3(O)C[C@H](OC(=O)[C@H](O)[C@@H](NC(=O)c4ccccc4)c4ccccc4)C(C)=C1C3(C)C)[C@]1(OC(C)=O)CO[C@@H]1C[C@@H]2O — lower, -5.5
- CC(=O)OC1C(=O)C2(C)C(O)CC3OCC3(OC(C)=O)C2C(OC(=O)c2ccccc2)C2(O)CC(OC(=O)C(O)C(NC(=O)c3ccccc3)c3ccccc3)C(C)=C1C2(C)C (stereo not drawn) — lower, -3.69

CCN(CC)CCNC(=O)c1c(C)[nH]c(/C=C2\C(=O)Nc3ccc(F)cc32)c1C was tested, and the “cell shape (Z-score)” value was 10.3 and 12.2.
CC(=O)O[C@H]1C(=O)[C@@]2(C)C([C@H](OC(=O)c3ccccc3)[C@]3(O)C[C@H](OC(=O)[C@H](O)[C@@H](NC(=O)c4ccccc4)c4ccccc4)C(C)=C1C3(C)C)[C@]1(OC(C)=O)CO[C@@H]1C[C@@H]2O (stereo partly drawn) was tested, and the “cell shape (Z-score)” value was -4.41 and -4.29 and -4.69.
